Assay results taken from PubChem BioAssay AID2314 (National Center for Advancing Translational Sciences (NCATS), 2010).
Several values for one entry are separate records, joined by “and”; a condition that tells them apart may be missing. Equal values may be shown once. Out of some 300,000 compounds screened, about 37,000 (12%) were called active. What follows is part of a selection rich in actives, with near analogues and random picks from the rest. Unmarked numbers belong to inactive results. Cut-off read from the data, not from the text of the source: active = max response mostly above about 13% (no sharp cut-off); inactive = mostly below about 14%.

Assay: Cycloheximide Counterscreen for Small Molecule Inhibitors of Shiga Toxin; note: read at 38.3 µM for the half of the compounds with a filed dose; 0% is about no effect
Details: cell reporter, cycloheximide protein synthesis inhibition counterscreen; hits give high values
With `CC(=O)N/N=C(\C)c1ccc(Br)cc1Br` the max response was -2.79%. With `CCOC(=O)C1=C(C(=O)OCC)C(C(=O)OCC)N(S(=O)(=O)C(F)(F)F)c2ccccc21` (stereo unspecified) the max response was 2.14%. Work on `CC(NC(=S)Nc1ccc(OC(F)F)cc1)c1ccc(F)cc1` (stereo unspecified) yielded a max response of 1.93%. In the case of `COc1ccc(-c2nn(-c3ccccc3)cc2/C=C\C(=O)N2CCOCC2)cc1[N+](=O)[O-]`, the max response is reported as -1.53%. Compound `COc1ccc(C2=NN(C(=O)c3cccnc3)C(c3ccccc3)C2)cc1` (stereo unspecified) has a max response of -5.54%. `Cc1ccc(C(=O)Nc2ccccc2C(=O)NC2CCCCC2)cc1S(=O)(=O)N1CCOCC1` gave a max response of 12%. Work on `Cc1cccc(NS(=O)(=O)c2ccc(C)c(C(N)=O)c2)c1` yielded a max response of -1.67%. With `COc1ccccc1C1/C(=C(/O)c2ccc(OC(C)C)cc2)C(=O)C(=O)N1c1cc(C)on1` (stereo unspecified) the max response was -2.72%. For `Oc1ccc(-c2[nH]ncc2-c2nc3ccccc3s2)c(O)c1`, the max response was 10.7%. In the case of `CC(C)c1cc(NCc2ccccn2)n2c(nc3ccccc32)c1C#N`, the max response is reported as 9.39%. For `Cc1ccc(Nc2nnc(SCc3ccccc3)s2)cc1`, the max response was 24.5% (active). For `COc1ccc(C(=O)COC(=O)c2ccc3ccccc3n2)cc1`, the max response was 20.4% (active). `CC(=O)Nc1ccc(Oc2ccc3c(c2)C(=O)NC3=O)cc1` gave a max response of -1.54%. Compound `COC(=O)CNC(=O)c1ccccc1F` has a max response of -2.02%. In the case of `COc1ccc(-c2ccc(CCC(=O)O)n2NC(=O)c2ccc(C(C)(C)C)cc2)cc1`, the max response is reported as 15.2%. `COC(=O)CSc1nnc(NC(=O)CCc2ccccc2)s1` showed a max response of 14%. `CN(Cc1c(F)cccc1Cl)S(=O)(=O)c1cccs1` showed a max response of -2.55%. With `OC(c1nnc(-c2ccccc2)o1)c1cccs1` (stereo unspecified) the max response was 76.9% (active). `CCOc1ccc(NC(=O)c2ccc(NC(=O)C3CCCO3)cc2)cc1` (stereo unspecified) gave a max response of 14.7%. In the case of `CCc1ccc(-c2cc(C(=O)NN3CCN(C)CC3)c3ccccc3n2)cc1`, the max response is reported as 21.6% (active). `Cc1cccn2c(CN(C)C3CCCc4ccccc43)c(C(=O)N3CCOCC3)nc12` (stereo unspecified) gave a max response of -3.53%. Work on `Nc1cc(N2CCCCCC2)c2nonc2c1[N+](=O)[O-]` yielded a max response of -1.67%. With `COc1ccc(-n2c(SCC(=O)NCc3ccco3)nnc2-c2c[nH]c3ccccc23)cc1` the max response was 1.31%. With `COc1ccc(NC(=O)CNC(=O)Cn2ccc3ccccc3c2=O)c(OC)c1` the max response was -1.76%. In the case of `O=C(CCC(=O)Nc1ccccc1)N/N=C/c1ccccc1F`, the max response is reported as 25.1% (active). With `O=C(COc1ccc([N+](=O)[O-])cc1)Nc1ccc(N2CCCC2)cc1` the max response was -1.27%. In the case of `N#CCc1ccc(NC(=O)c2ccccc2C(=O)Nc2ccc(CC#N)cc2)cc1`, the max response is reported as 21.8% (active). Compound `Cc1cc(C)nc(N/N=C/c2c(C)oc3ccccc23)n1` has a max response of 1.89%. `Cc1ccc(CNC(=O)C2CCN(S(=O)(=O)c3ccc4nc5c(c(C(=O)O)c4c3)CC(C)CC5)CC2)cc1` (stereo unspecified) showed a max response of -2.65%. With `CC(C)C(=O)Nc1ccc(C(=O)NNC(=O)c2cccs2)cc1` the max response was 19.4% (active). For `C=C(C)CSc1nnc(-c2ccc(C)cc2)n1N`, the max response was 37.8% (active). For `O=C(NCc1ccco1)c1ccc(Cn2c(=O)c3sccc3n(Cc3ccc(F)cc3)c2=O)cc1`, the max response was 0.924%. For `c1ccc(-c2cn3c(n2)CCc2ccc4cccnc4c2-3)cc1`, the max response was 11.1%. `Cn1c(C(=O)OC(C(=O)NC2CCCCC2)c2ccccn2)cc2sccc21` (stereo unspecified) showed a max response of -2.24%. With `CCCNC(=O)c1c(Cl)cnn1-c1ccc(C)cc1` the max response was 39.1% (active). `CC/C(O)=C1\C(=O)CC(C)(C)CC1=NCCc1nc2ccccc2[nH]1` showed a max response of 6.92%. Work on `CCN(CC)Cc1cc(C(C)=O)ccc1O` yielded a max response of -3.77%. With `COc1ccc(C(=O)CSc2nccc(=O)[nH]2)cc1` the max response was 8.3%. In the case of `Fc1ccc(COc2ccc(-c3nnco3)cc2)cc1`, the max response is reported as 52.6% (active). Compound `CNC(=O)c1sc(Nc2ccc(OCc3ccccc3)cc2)nc1C` has a max response of 10.4%. `N=C1C(c2nc3ccccc3[nH]2)=C(O)CN1NC(=O)c1c[nH]c2ccccc12` gave a max response of 6.82%. With `Cc1cccc(CC(=O)N2CCN=C2SCc2ccc([N+](=O)[O-])cc2)c1` the max response was -3.02%. For `O=C(O)CCCc1ccccc1`, the max response was -4.62% and -1.89%. With `Cc1ccc(OCc2nc3ccccc3n2C)cc1` the max response was 26.1% (active). For `COc1cc(C)c(C(C)C)cc1S(=O)(=O)n1ccnc1`, the max response was 0.42%. With `CCOC(=O)C1(Cc2ccccc2C)CCCN(C(=O)CN2C(=O)CSC2=O)C1` (stereo unspecified) the max response was 42.6% (active). For `CCn1c(CNC(=O)c2cc(OC)c(OC)c(OC)c2)cc2cc(C)ccc21`, the max response was -0.507%. For `O=C(c1cc(-c2cccs2)on1)N1CCCCC1`, the max response was 50.6% (active). In the case of `COc1ccc(CN2CCn3ncc(C(=O)Nc4ccc(Cl)cc4Cl)c3C2=O)cc1`, the max response is reported as -1.27%. `Cc1cc(C)cc(OCC(=O)NC(C)c2ccccc2)c1` (stereo unspecified) gave a max response of 4.02%. For `C/C=N/NC(=O)CCCC(=O)N/N=C/C`, the max response was -6.46%. `Cn1c(CCN2CCCC2)nc2cc(NS(=O)(=O)c3ccccc3)ccc21` showed a max response of 9.99%. `Cc1cc(-c2ccc(C)c(S(=O)(=O)Nc3ccc(S(N)(=O)=O)cc3)c2)on1` showed a max response of 4.89%. In the case of `O=C(COC(=O)CSc1nnc(-c2ccc(Cl)cc2)o1)Nc1cc(Cl)cc(Cl)c1`, the max response is reported as -1.68%. With `COc1ccccc1-c1cc(C(=O)N2CCCCC2)no1` the max response was 59.2% (active). For `CCCCC(CC)C(=O)Nc1ccc(Cl)cn1` (stereo unspecified), the max response was -1.66%. In the case of `O=C(COC(=O)c1c2c(nc3ccccc13)/C(=C\c1cccs1)CCC2)Nc1ccccc1Cl`, the max response is reported as 10.2%. In the case of `Cc1ccc2nc(NC(=O)C3CCN(S(=O)(=O)c4ccc5c(c4)oc(=O)n5C)CC3)sc2c1`, the max response is reported as -6.17%. For `COC(=O)c1ccc(COc2cc([N+](=O)[O-])cc3cccnc23)cc1`, the max response was 0.536%. For `O=C1CCN(CCc2ccccc2)CCN1CCOc1ccccc1`, the max response was 10.9% (active). For `O=C(Nc1ccccc1)Nc1ccccc1C(=O)NCc1ccco1`, the max response was 12.3% (active). For `COc1ccc(C2CC(c3ccc([N+](=O)[O-])cc3)=NN2C(C)=O)cc1` (stereo unspecified), the max response was 24.5% (active). With `COc1ccc2c(c1)N(C)/C(=C1/SC(=S)N(NC(C)=O)C1=O)S2` the max response was 5.97%. Work on `COc1ccc(/C=C2\SC(=S)N(CCC(=O)Nc3ccccn3)C2=O)cc1OC` yielded a max response of -7.17%. `O=C1CCc2cc(S(=O)(=O)N3CCC(C(=O)NCc4ccccc4Cl)CC3)ccc2N1` showed a max response of 5.54%. Work on `CN(c1ccc(OCC(=O)OCC(=O)Nc2cccc([N+](=O)[O-])c2)cc1)S(=O)(=O)c1ccc(F)cc1` yielded a max response of 5.41%. In the case of `NC(=O)C1CCN(CC(O)CSc2ccc(F)cc2)CC1` (stereo unspecified), the max response is reported as -5.01%. Work on `Cc1cc(C)cc(NC(=O)CCN2C(=O)c3ccccc3C2=O)c1` yielded a max response of 7.24%. Compound `CCOC(=O)CSc1nc(C)c(Oc2ccc(Cl)cc2Cl)c(=O)[nH]1` has a max response of -0.833%. Work on `CC(C)CCNC(=O)C(C)N(C(=O)Cn1nnc(-c2ccc(F)cc2)n1)C1CCCC1` (stereo unspecified) yielded a max response of -1.9%. With `COc1ccc(C(=O)CSc2nnnn2C)c(OC)c1` the max response was -3.16%. In the case of `Cc1ccc(NC(=O)C2CC2c2ccccc2)cc1` (stereo unspecified), the max response is reported as 28.4% (active). For `N[C@@H](Cc1c[nH]c2ccccc12)c1nnc(SCc2c(F)cccc2Cl)o1`, the max response was -4%. `CC(C)CC(COCc1ccc(Cl)cc1)N1CCN(C(=O)c2ccc(C(F)(F)F)cc2)CCC1=O` (stereo unspecified) showed a max response of -2.17%. `Cc1ccc(SCc2c(C(=O)N/N=C/c3cccnc3)nnn2-c2nonc2N)cc1` showed a max response of 2.02%. `Cc1noc(C)c1C(=O)Nc1ccccn1` showed a max response of 7.73%. For `COc1ccccc1-c1noc(CSc2nc(C)cc(=O)[nH]2)n1`, the max response was 1.82%. In the case of `Nc1nnc(SCC(=O)Nc2ccc3nc(SCC(=O)Nc4ccccc4)sc3c2)s1`, the max response is reported as 33.9% (active). In the case of `COc1ccccc1N1CC(O)=C(c2nc3ccccc3s2)C1=N`, the max response is reported as 18.7% (active). For `Cc1cccc(C(=O)OC(C)CN2CCCC2)c1` (stereo unspecified), the max response was 6.5%. Compound `CCC(CC)NC(=O)/C=C/c1cccc([N+](=O)[O-])c1` has a max response of -4.49%. `CC(C)C(=O)Nc1c(C(=O)c2ccc(F)cc2)oc2ccccc12` gave a max response of -1.75%. Work on `O=C(NCc1cccc(Cl)c1)C1CCC(=O)N(C2CC2)C1` (stereo unspecified) yielded a max response of 0.588%. With `CC(C)[C@@H]1COC(c2cccc(C3=N[C@H](C(C)C)CO3)c2)=N1` the max response was 33.7% (active). Work on `Cc1ccc(C)c(-n2nnnc2SCC(=O)c2c(N)n(C)c(=O)n(C)c2=O)c1` yielded a max response of -2.92%. With `O=C(C1CCCO1)N1CCN(S(=O)(=O)c2ccc(Br)cc2)CC1` (stereo unspecified) the max response was -1.38%. `O=C(CSc1nc2ccccc2c(=O)[nH]1)Nc1nc(-c2ccc(Br)cc2)cs1` showed a max response of 3.64%. In the case of `O=C1CCC(C(=O)N2CCC(O)(c3ccccc3)CC2)CN1CCc1ccccc1` (stereo unspecified), the max response is reported as -0.943%. For `O=C(Nc1ccc2c(c1)OCO2)c1ccc(N2C(=O)c3ccccc3C2=O)cc1`, the max response was 14.1%. `O=C1/C(=C/c2cccs2)SC(=S)N1C1CCS(=O)(=O)C1` (stereo unspecified) gave a max response of -0.776%. `O=C(COc1ccc([N+](=O)[O-])cc1)Nc1cccc(C(=O)Nc2ccccc2C(=O)O)c1` showed a max response of -6.64%. For `Cc1c(C(C)(C)O)[nH]c2ccc(C#N)cc12`, the max response was 6.81%. For `Cc1cnc(C(=O)N2CCCC(N3CCN(c4ccccc4F)CC3)C2)cn1` (stereo unspecified), the max response was 7.17%. `COc1ccc(C(=O)N/N=C2\CCS(=O)(=O)c3ccc(F)cc32)cc1OC` showed a max response of -4.85%. For `Cc1cc(N/N=C/c2ccccc2F)c2ccccc2n1`, the max response was -1.58%. In the case of `O=C(Nc1cccc(C(=O)N2CCCC2)c1)c1ccccc1`, the max response is reported as -1.45%. With `O=C(Nc1ccon1)c1sc2ccccc2c1Cl` the max response was 64.4% (active). Compound `Cc1ccc(OCc2nnc(SC3CCc4ccccc4C3=O)n2C)cc1` (stereo unspecified) has a max response of 4.12%. For `Cc1cccc(CS(=O)(=O)c2ncc(Cl)c(C(=O)Nc3ccc(F)cc3)n2)c1`, the max response was 30.3% (active). Work on `CCCN(CCC)C(=S)Nc1cc(C(=O)OC)ccc1C(=O)OC` yielded a max response of -1.36%. `O=C(NCCc1nnc2ccc(SCC(=O)N3CCOCC3)nn12)c1ccccc1` gave a max response of -4.07%.
